From PubChem BioAssay (NCI) come the findings set out here.

Compounds without any hit were thinned out: in the full panel of roughly 79,000, 15% have a hit. Unmarked numbers belong to inactive results. Activity calls are given as the source filed them. Rule as the data show it: active = growth inhibition above about 70%; inactive = the rest.

This assay in a line: NCI Yeast Anticancer Drug Screen. Data for the sgs1 strain (AID 173).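 Also: 0% = growth of vehicle-only control cultures.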 Particulars: S. cerevisiae sgs1 mutant, hits give high values. The procedure: Growth inhibition of yeast strains with defined genetic alterations is measured as a screen for potential anti-cancer activity. Selected strains with alterations in DNA damage repair or cell cycle control were exposed to compounds and growth inhibition was measured relative to vehicle treated controls. The strain used in this assay is sgs1

For `CC(=O)ON1C(=O)c2cccc3cccc(c23)C1=O`, the growth inhibition is 44% (at 1.2 µM); 91% (active) (at 3.7 µM); 97% (active) (at 11.0 µM); 98% (active) (at 33.0 µM); 98% (active) (at 100.0 µM).

With `O=[N+]([O-])c1ccc2c(c1)C(N1CCN(CCO)CC1)Cc1ccc(F)cc1S2` (stereo not given), the growth inhibition runs as follows: (at 1.2 µM) -1%; (at 3.7 µM) -1%; (at 11.0 µM) -2%; (at 33.0 µM) 0%; (at 100.0 µM) 80% (active).

Turning to `CCCS(=O)(=O)Nc1ccc(Nc2c3ccccc3nc3ccccc23)c(OC)c1`, the growth inhibition is -45% (at 1.2 µM); -47% (at 3.7 µM); -41% (at 11.0 µM); 7% (at 33.0 µM); 77% (active) (at 100.0 µM).

Regarding `O=C1C=CC(=Nc2ccc3c(c2)Cc2cc(NC(=O)C(F)(F)F)ccc2-3)O1`, the growth inhibition is 7% (at 1.2 µM); 15% (at 3.7 µM); 34% (at 11.0 µM); 63% (at 33.0 µM); 98% (active) (at 100.0 µM).

`Fc1ccc(NC(=S)SCc2ccc3c(c2)OCO3)cc1F`: the growth inhibition by setting is: (at 1.2 µM) -17%; (at 3.7 µM) -13%; (at 11.0 µM) 59%; (at 33.0 µM) 99% (active); (at 100.0 µM) 96% (active).

As to `O=[N+]([O-])CC(SCc1ccccc1)c1ccc2c(c1)OCO2` (stereo not given), the growth inhibition (at 1.2 µM) is 30%; the growth inhibition (at 3.7 µM) was 54%; the growth inhibition (at 11.0 µM) is 97% (active); the growth inhibition (at 33.0 µM) was 100% (active); the growth inhibition (at 100.0 µM) was 99% (active).

`CC(=O)OCc1ccc(O)c(C=O)c1`: the growth inhibition (at 1.2 µM) is -11%; the growth inhibition (at 3.7 µM) is -5%; the growth inhibition (at 11.0 µM) was 10%; the growth inhibition (at 33.0 µM) was 34%; the growth inhibition (at 100.0 µM) was 63%.

With `[O-][n+]1c2ccc(O)cc2nc2ccc(Br)cc21`, the growth inhibition is, setting by setting: (at 1.2 µM) 4%; (at 3.7 µM) 8%; (at 11.0 µM) 28%; (at 33.0 µM) 74% (active); (at 100.0 µM) 84% (active).
